An excerpt weighted towards active compounds, which were near 19% of everything screened.
HT1080 IDH1KD tx: qHTS for induction of synthetic lethality in tumor cells producing 2HG: qHTS for the HT-1080-IDH1KD cell line | HT-1080 IDH1 knockdown viability, ATP luminescence, 48 h | Potency, µM (highest dose often 46.1 µM), without a hit: at the highest dose activity, negative = toxicity, actives largely listed as cytotoxic | actives 2% (n = 360,000) | AID 686971, 2013;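 note: potency is the fitted concentration of half-maximal effect; 0% = DMSO wells and -100% = cell-free medium wells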
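In this qHTS, HT-1080 cells depleted of IDH1 are exposed for 48 h at 37 °C to compound titrations. Toxicity is scored from CellTiter-Glo luminescence, with DMSO as full viability and medium alone as none.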
ELG1 repair inh: qHTS screen for small molecules that inhibit ELG1-dependent DNA repair in human embryonic kidney (HEK293T) cells expressing luciferase-tagged ELG1; HEK293T ELG1-luciferase reporter, luminescence, 16 h; DNA damage induced by 5-fluorouridine; Potency, µM (top dose mostly 46.1 µM), for inactives: top-dose activity change, negative = inhibition, hits mostly inhibitors; actives 2.3% (n = 330,000); AID 504467, 2011; note: potency is the fitted concentration of half-maximal effect; nearly all actives have a fitted effect of over 55% in size
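Overnight (16 hr) co-exposure of 2,000 cells/well to 5-fluorouridine and compound at 37 °C preceded detection. Luciferase was quantified via ONE-Glo luminescence; loss of signal denotes inhibition.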
TDP1 cell CPT: qHTS for Inhibitors of human tyrosyl-DNA phosphodiesterase 1 (TDP1): qHTS in cells in presence of CPT | chicken DT40 Tdp1-/-;hTDP1 cells + 20 nM CPT, ATP luminescence, 48 h | AID 686979, 2013 | Potency, µM (doses to about 46.2 µM), for inactives: top-dose activity change, negative = growth inhibition, usual class: inhibitors | actives 12% (n = 420,000); note: potency is the fitted concentration of half-maximal effect; nearly all actives have a fitted effect of over 55% in size
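Chicken DT40 Tdp1-/- cells stably complemented with human TDP1 were seeded at 400 cells/well in medium containing 20 nM camptothecin, exposed to pin-transferred compounds, and grown at 37 °C for at least 48 hr. Viability was read as ATP luminescence.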
HT1080NT lethal: qHTS for induction of synthetic lethality in tumor cells producing 2HG: qHTS for the HT-1080-NT fibrosarcoma cell line. actives 1.6% (n = 360,000). HT-1080-NT fibrosarcoma viability, CellTiter-Glo ATP luminescence, 48 h. AID 686970, 2013. Potency, µM (top dose mostly 46.1 µM), inactives show at the top dose activity, negative = less viability, hits mostly cytotoxic;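 note: NT is the 2HG producing partner of a matched IDH1 knockdown line; potency is the fitted concentration of half-maximal effect; 0% = DMSO-treated cells and -100% = media-only wells without cells; nearly all actives have a fitted effect of over 55% in size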
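Compounds were tested in concentration-response format on HT-1080-NT cells for 48 hours at 37 degrees C. Cell viability came from CellTiter-Glo luminescence; curves were classified by r2, response magnitude and activity.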
IL-1B inflam inh: qHTS for Inhibitors of Inflammasome Signaling: IL-1-beta AlphaLISA Primary Screen | THP-1 LPS/ATP IL-1B secretion, AlphaLISA, 16 h; active compounds read low | activity change, % at 57.5 µM | actives 4.7% (n = 360,000) | AID 743279, 2014; in the data active = activity change below about -50%; inconclusive = mostly about -30% to -49%
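THP-1 cells pretreated 1 hr with compounds (up to 57.5 uM final), then stimulated with LPS (250 ng/mL final) plus ATP (1.25 mM final); secreted IL-1B measured by AlphaLISA after 16 hr, decreased signal indicating inhibition.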
DT40 TDP1 no CPT: qHTS for Inhibitors of human tyrosyl-DNA phosphodiesterase 1 (TDP1): qHTS in cells in absence of CPT; actives 15% (n = 420,000); DT40 Tdp1-/- hTDP1 cells, no CPT, ATP luminescence, 48 h; AID 686978, 2013; Potency, µM (series often up to 46.2 µM), for the others: at the top dose activity change, negative = growth inhibition, usual class: inhibitors; note: potency is the fitted concentration of half-maximal effect; nearly all actives have a fitted effect of over 55% in size
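Cells were dispensed at 400 per well, compounds added by pin tool, plates incubated ≥48 hr at 37 °C, then CellTiter-Glo added for 30 min at room temperature before luminescence reading. Line: DT40 Tdp1-/- complemented with hTDP1; camptothecin omitted.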
The depositor's hits bear a star; ? = inconclusive; . = not tested or not shown; [ ] = remark or other dose. Unless noted, calls come from the whole dose curve; as a rule, active = well fitted curve in the direction sought with a large enough effect; inconclusive = small, poorly fitted or top-dose-only effect, or another doubt; inactive = no such curve, though single readings can be large; an effect the other way counts as inactive or inconclusive. Unless noted, % is set by controls: 0 for no effect and ±100 for the full control effect.

SMILES | HT1080 IDH1KD tx | ELG1 repair inh | TDP1 cell CPT | HT1080NT lethal | IL-1B inflam inh | DT40 TDP1 no CPT
Cc1ccc(CCNC(=O)CN(C)S(=O)(=O)c2ccc3c(c2)n(C)c(=O)c(=O)n3C)cc1 | -1% | -6% | -24% | 4% | 12 | -9%
Cc1nn(-c2ccc(C(=O)OC(C)C)cc2)c(C)c1[N+](=O)[O-] | 0% | 0% | -1% | 7% | -9 | 26µM*
COc1ccccc1NC(=O)CCN1C(=O)/C(=C/c2cc(OC)c(OC)c(OC)c2)SC1=S | 2% | ? | ? | 0% | -2 | 15µM*
COc1cc(CN(C)CC2CCCN(CCc3cccc(C(F)(F)F)c3)C2)ccc1O (configuration not stated) | ? | 0% | ? | -25% | ? | 23µM*
CN(C)S(=O)(=O)c1cc(NC(=O)COC(=O)CC2Sc3ccccc3NC2=O)ccc1Cl (configuration not stated) | -10% | ? | 7% | 0% | -6 | 0%
Cc1cccc(C(=O)Nc2ccc(-c3nc4cc(C(C)C)ccc4o3)cc2)c1 | . | . | 16µM* | . | . | 16µM*
Cc1ccc(S(=O)(=O)N2C[C@H]3N(C(=O)OC(C)C)N(C(=O)OC(C)C)C[C@H](OC(=O)NC4CCCC4)[C@@]3(O)C2)cc1 | -3% | . | ? | -6% | ? | 21µM*
COc1cc(C(=O)NCC(=O)OCc2ccccc2Cl)cc(OC)c1OC | -1% | 10% | -26% | 7% | 6 | 1%
COc1ccc(S(=O)(=O)N2CCCC2)cc1OC | 2% | -7% | 2% | 9% | -14 | ?
CSc1ccc(CN2CCC(Oc3cccc(C(=O)N4CCCC4)c3)CC2)cc1 | 4% | ? | 21µM* | -4% | 0 | 18µM*
CC(C)Cc1ccc(C(C)/C=C2/CCC(CN3CCCCC3)C2=O)cc1 (configuration not stated) | ? | . | 2.9µM* | ? | -106* | 2.9µM*
COc1ccc(S(=O)(=O)N(C)C[C@H]2OCCCC[C@H](C)Oc3ccc(NC(=O)Nc4ccc(F)cc4)cc3C(=O)N([C@H](C)CO)C[C@H]2C)cc1 | -14% | . | ? | -16% | -9 | -11%
CCOc1ccc(CNC(=O)c2ccc(Sc3ccc(Cl)cc3)c(NC(C)=O)c2)cc1 | ? | ? | 23µM* | -22% | ? | 18µM*
COc1cc(C2CC(=O)N(c3ccccc3)C3=C2C(=O)OC3)cc(OC)c1OC (configuration not stated) | . | . | 1% | . | . | -7%
COc1cc(SC)ccc1C(=O)NCc1ccccc1 | 10% | 15% | -18% | 13% | -24 | -26%
Cc1cc(C)c(C#N)c(SCCN2CCOCC2)n1 | 11% | 4% | 28% | -1% | -11 | 12%
CCN(C(=O)CSc1nc2ccccc2n1Cc1ccccc1C#N)c1ccccc1 | . | . | 15µM* | . | . | 13µM*
COc1cccc(C(=O)NCC(c2cccs2)N2CCc3ccccc32)c1 (configuration not stated) | -21% | ? | 13µM* | -3% | ? | ?
COc1ccccc1CNc1ncnc2ccc(-c3cccc(NS(C)(=O)=O)c3)cc12 | . | . | 1.6µM* | . | . | 1.5µM*
CS(=O)(=O)c1nc(S(=O)(=O)c2ccc(Cl)cc2)c(NCc2ccccn2)s1 | -7% | 11% | 4% | -6% | ? | ?
Cn1c(=O)c(-c2ccc(F)cc2)nc2cncnc21 | . | . | 5% | . | . | -9%
CCOc1ccc(CCNC(=O)Cn2ccc3cc(S(=O)(=O)N4CCCC4)ccc32)cc1 | -7% | -7% | ? | -26% | 23 | ?

Source: PubChem
